Data as given in PubChem BioAssay (EPA / NIEHS).
“And” between values parts separate entries of the source, which are not always exact repeats. Equal entries are not always repeated. A structure can be active in one record and inactive in another. The source made the active and inactive calls. The calls were made as follows: active = hit-call score of the fitted dose curve at least 0.9, where 1 is the maximum; inactive = score below 0.9.

Experiment: ATG_FoxO_CIS: Attagene CIS-FACTORIAL HepG2 Assay for human Forkhead box O (FoxO) (AID 2282943)
Settings: HepG2 Attagene cis-reporter, FoxO element, mRNA; actives raise or lower the signal
Description: ATG_CIS is a cell-based, multiplexed-readout assay that uses HepG2, a human liver cell line, with measurements taken at 24 hours after chemical dosing in a 24-well plate.ATG_FoxO_CIS is one of 52 assay component(s) measured or calculated from the ATG_CIS assay. It is designed to make measurements of mRNA induction, a form of inducible reporter, as detected with fluorescence intensity signals by Reverse transcription polymerase chain reaction (RT-PCR) and Capillary electrophoresis technology.Data from the assay component ATG_FoxO_CIS was analyzed into 1 assay endpoint. This assay endpoint, ATG_FoxO_CIS, was analyzed with bidirectional fitting relative to DMSO as the negative control and baseline of activity. Using a type of inducible reporter, measures of mRNA for gain or loss-of-signal activity can be used to understand the reporter gene at the transcription factor-level as they relate to the gene FOXO1 and FOXO3. Furthermore, this assay endpoint can be referred to as a primary readout, because this assay has produced multiple assay endpoints where this one serves a reporter gene function. To generalize the intended target to other relatable targets, this assay endpoint is annotated to the dna binding intended target family, where the subfamily is forkhead box protein.
Human liver HepG2 cells are transiently transfected with multiple reporter transcription units (MRTUs) in 6-well plates using FuGene 6 reagent (Roche; 3 ml FuGene/1 mg DNA). The MRTU constructs are regulated by a cis-regulating element (promoter). […] A major difference between the CIS and TRANS system is that in CIS activities of endogenous TFs are measured, whereas the TRANS assay evaluates changes in activities of exogenous, chimeric NR-Gal4 proteins. […] At the end of 24 hour incubation, total RNA was isolated using TriZol reagent (Invitrogen). The isolated RNA is then reverse-transcribed using oligo(dT) primer and Mo-MLV reverse transcriptase (Invitrogen) with DNAse I (Ambion) treatment for 30 min. The one-tenth of the produced cDNA was amplified by PCR using Taq DNA polymerase (Invitrogen) and two reporter sequence-specific primers. The PCR products were fluorescently labeled by primer extension with 6-arboxyfluorescein (6-FAM) 5'-labeled reporter sequence-specific primer (2 min at 95 C, 20 s at 68 C and 10 min at 72 C) and these products were digested with 5U of HpaI (New England Biolabs) for 2h at 37 C. The fragments were purified using Qiaquick PCR columns (Qiagen), analyzed on an ABI 3130xL genetic analyzer (Applied Biosystems) with peak positions identified by using a set of X-rhodamine (ROX)-labeled MapMarker1000 molecular weight standards (BioVentures). The raw capillary electrophoresis data was processed using Attagraph software (Attagene).
With O=C(O)C(F)(F)C(F)(F)C(F)(F)C(F)(F)C(F)(F)F the outcome was “inactive”. In the case of Sc1ccccc1, the outcome is reported as “inactive”. In the case of c1cc2ccc3cccc4ccc(c1)c2c34, the outcome is reported as “inactive”. With C[C@]12CCC(=O)C=C1CC[C@@H]1[C@@H]2CC[C@@]2(C)[C@H]1CC[C@]2(C)O the outcome was “inactive”. With CC1=C2C[C@H]3[C@@H](CC=C4C[C@@H](O)CC[C@@]43C)[C@@H]2CC[C@]12O[C@@H]1C[C@H](C)CN[C@H]1[C@H]2C the outcome was “inactive”. With CN(C)CCO the outcome was “inactive”. For Cc1cc(O)ccc1Cl, the outcome was “inactive”. In the case of Oc1ccc(C(c2ccc(O)cc2)(C(F)(F)F)C(F)(F)F)cc1, the outcome is reported as “inactive”. In the case of O=C(O)C(F)(F)C(F)(F)C(F)(F)C(F)(F)C(F)(F)C(F)(F)C(F)(F)C(F)(F)C(F)(F)F, the outcome is reported as “inactive”. In the case of Oc1c(Cl)c(Cl)c(Cl)c(Cl)c1Cl, the AC50 is reported as 33.6 µM (active) and the outcome is reported as “inactive”. For Cc1ccccc1[N+](=O)[O-], the outcome was “inactive”. For CO/C=C(/C(=O)OC)c1ccccc1COc1cccc(C(F)(F)F)n1, the outcome was “inactive”. For O=C(N[C@H]1CN2CCC1CC2)c1cc2ccoc2cn1, the outcome was “inactive”. In the case of Cc1cccc(C)c1N, the outcome is reported as “inactive”. With CC(c1ccc(O)cc1)(c1ccc(O)cc1)c1ccc(O)cc1 the outcome was “inactive”. For CC(C)C(=O)OCC(C)(C)C(OC(=O)C(C)C)C(C)C (stereo not given), the outcome was “inactive”. In the case of CCC(=O)O[C@H]1CC[C@H]2[C@@H]3CCC4=CC(=O)CC[C@]4(C)[C@H]3CC[C@]12C, the outcome is reported as “inactive” and the AC50 is reported as 135 µM (active) and 185 µM (active). With ClC1=C(Cl)[C@]2(Cl)[C@@H]3[C@@H](Cl)[C@H]4O[C@H]4[C@@H]3C1(Cl)C2(Cl)Cl the outcome was “inactive”. In the case of CCOC(=O)C(O)(c1ccc(Cl)cc1)c1ccc(Cl)cc1, the outcome is reported as “inactive”. With C=CC(=O)NCNC(=O)C=C the outcome was “inactive”. In the case of O=C(NC(=O)c1cc(F)c(F)cc1Cl)Nc1cc(F)ccc1N1CCC(C(=O)O)CC1, the outcome is reported as “inactive”. For Cc1ccccc1O, the outcome was “inactive”. In the case of OCC(O)CO, the outcome is reported as “inactive”. With CCNc1nc(NC(C)C)nc(SC)n1 the outcome was “inactive”. In the case of C1CC2OC2CC1C1CO1 (stereo not given), the outcome is reported as “inactive”. For CN(C)c1nc(=O)n(C2CCCCC2)c(=O)n1C, the outcome was “inactive”. In the case of CCCCCCCCOC(=O)c1ccccc1C(=O)OCCCCCCCC, the outcome is reported as “inactive”. In the case of CC(C)(c1ccccc1)c1ccc(O)cc1, the outcome is reported as “inactive”. In the case of C[C@]12CCC(=O)C=C1CC[C@@H]1[C@@H]2CC[C@]2(C)C(=O)CC[C@@H]12, the outcome is reported as “inactive”. In the case of CCSC(=O)N(CC)C1CCCCC1, the outcome is reported as “inactive”. In the case of N#Cc1ccc(N(CC(N)=O)CC(F)(F)F)cc1C(F)(F)F, the outcome is reported as “inactive”. With Nn1cnnc1 the outcome was “inactive”. For CCOCCOC(C)=O, the outcome was “inactive”. For COc1ccc(O)c(C(C)(C)C)c1, the outcome was “inactive”. With ClC1=C(Cl)[C@]2(Cl)[C@@H]3[C@@H]4C[C@@H]([C@H]5O[C@@H]45)[C@@H]3[C@@]1(Cl)C2(Cl)Cl the outcome was “inactive”. For CCC(C)(c1ccc(O)cc1)c1ccc(O)cc1, the outcome was “inactive”. In the case of O=C(O)C(F)(F)C(F)(F)C(F)(F)C(F)(F)C(F)(F)C(F)(F)C(F)(F)C(F)(F)F, the outcome is reported as “inactive”. For CCC(C)c1cc([N+](=O)[O-])cc([N+](=O)[O-])c1O (stereo not given), the outcome was “inactive”.
